A collection of fitness landscapes (doi:10.1016/j.celrep.2020.107928)
Over roughly 81,000 sequences, “one-hybrid fitness for binding parS DNA” has its median near -0.17; the highest 2% begin near 0.51. The sample holds the highest values, similar sequences and a random draw of the others, so the mix is not that of the screen.

B1: Caulobacter ParB omega fusion; a variant is named by its letters at X, in order, B8GW30 (parent)
chain: MESVVVGEPGMSEGRRGLGRGLSALLGEVDAAPAQAPGEQLGGSREAPIEILQRNPDQPRRTFREEDLEDLSNSIREKGVLQPILVRPSPDTAGEYQIVAGERAWRAAQRAGLKTVPIMVRELDDLAVLEIGIIENVQRADLNVLEEALSYKVLMEKFERTQENIAQTIGKSXSHVANXMRLLXLPDEVQSYLVSGELTAXHARAIAAAADPVALAKQIIEGGLSVRETEALARKAPNLSAGKSKGGRPPRVKDTDTQALESDLSSVLGLDVSIDHRGSTGTLTITYATLEQLDDLCNRLTRGI

Variants of: B1
Assay: one-hybrid fitness for binding parS DNA (scaled: cognate 1, non-cognate 0); higher = stronger binding
Conditions: with parS DNA site
In short: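 Pre- and post-selection plasmids were Illumina-sequenced, three replicate libraries were pooled, and any variant with under 10 reads was removed. The libraries were Caulobacter ParB with four specificity codons randomised, selected in E. coli USO through a HIS3 reporter whose site is 19 bp from the promoter. Cells grew 48 hours at 37°C on M9 without histidine, with 0.1 mM IPTG and 5 mM 3-AT. Fitness is the log change in variant-to-wild-type read ratio, rescaled against cognate and non-cognate.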

Variant	one-hybrid fitness for binding parS DNA
RGKP	≤ 0.2
RGLP	≤ 0.2
RGSP	≤ 0.2
RGSG	0.771
RGSH	≤ 0.2
RGQH	≤ 0.2
RGLG	0.597
RGQG	0.727
RGVG	0.502
RGKG	0.896
RGQP	≤ 0.2
RGLH	≤ 0.2
PKPQ	≤ 0.2
PRNG	≤ 0.2
HPRY	≤ 0.2
RGDG	0.496
RGFG	0.504
RGNG	0.801
RGYG	0.576
RGAG	0.661
RGAN	≤ 0.2
RGPG	0.298
RGCP	≤ 0.2
RGNH	≤ 0.2
RGCG	0.558
RGCM	≤ 0.2

Variant	one-hybrid fitness for binding parS DNA
RGIG	0.47
PPPF	≤ 0.2
VAEC	≤ 0.2
FHHI	≤ 0.2
RGAI	≤ 0.2
LDML	≤ 0.2
CFTC	≤ 0.2
MHTL	≤ 0.2
NSGN	≤ 0.2
MIEG	≤ 0.2
RGHN	≤ 0.2
RGWG	0.51
RGRH	≤ 0.2
RGWY	≤ 0.2
RGGD	≤ 0.2
RGRG	0.874
RGRN	0.341
RGHG	0.65
RGGG	0.64
RGGH	≤ 0.2
RGWR	≤ 0.2
RGHP	≤ 0.2
KLKH	≤ 0.2
KDID	≤ 0.2
PVSF	≤ 0.2
QEKR	≤ 0.2

Variant	one-hybrid fitness for binding parS DNA
MRPT	≤ 0.2
NPTS	≤ 0.2
FQVG	≤ 0.2
NYES	≤ 0.2
RYNA	0.58
DYNA	≤ 0.2
EYNA	≤ 0.2
RYDA	0.559
FRQS	≤ 0.2
WVAL	≤ 0.2
HINS	≤ 0.2
FSFV	≤ 0.2
GGMR	≤ 0.2
RHRS	0.823
RHHD	≤ 0.2
RHIS	0.813
RHIP	≤ 0.2
RHID	≤ 0.2
RHYS	0.976
RHRD	≤ 0.2
RHHN	0.391
RHRN	0.374
RHHS	0.914
RHPS	0.475
RHYH	0.223
TIDD	≤ 0.2

Variant	one-hybrid fitness for binding parS DNA
PRIM	≤ 0.2
TPSD	≤ 0.2
ANRF	≤ 0.2
TMCR	≤ 0.2
DPAI	≤ 0.2
RHLS	0.978
RHLD	≤ 0.2
RHWP	≤ 0.2
RHLH	0.229
RHWN	0.305
RHWS	0.925
TAQE	≤ 0.2
RTCV	≤ 0.2
LSSK	≤ 0.2
YMSG	≤ 0.2
SLTS	≤ 0.2
RLQG	1.01
RMQQ	≤ 0.2
RSQH	0.296
RSQP	≤ 0.2
RDQG	≤ 0.2
RPQG	≤ 0.2
RMQR	0.223
RCQG	1.02
RMQG	1.01
RSQG	0.995

Variant	one-hybrid fitness for binding parS DNA
RLQD	≤ 0.2
RLQN	0.471
FGAV	≤ 0.2
AVLG	≤ 0.2
GATL	≤ 0.2
VSCH	≤ 0.2
FRAR	≤ 0.2
KNVC	≤ 0.2
PTQM	≤ 0.2
HSEM	≤ 0.2
NFQG	≤ 0.2
RIQF	0.272
RTQG	1
RTQF	0.213
RFQG	0.965
DFQG	≤ 0.2
RIQG	0.999
RIQR	≤ 0.2
RTQR	≤ 0.2
NSFG	≤ 0.2
LQRT	≤ 0.2
MPTI	≤ 0.2
ANTA	≤ 0.2
ARCH	≤ 0.2
HTWT	≤ 0.2
RSAR	≤ 0.2

Variant	one-hybrid fitness for binding parS DNA
REAT	≤ 0.2
RDAT	≤ 0.2
RCAT	0.921
RSAT	0.869
RPAT	≤ 0.2
LAGT	≤ 0.2
HRLD	≤ 0.2
HMAN	≤ 0.2
WKAR	≤ 0.2
SDCR	≤ 0.2
RVTF	0.202
RVTD	≤ 0.2
RVTP	≤ 0.2
RVTH	0.22
RVTY	0.459
RVTT	0.949
RVTN	0.432
RVTS	0.972
RVTG	0.992
RVTC	0.982
RVTK	≤ 0.2
RVTM	0.299
QREG	≤ 0.2
